# This excerpt belongs to a sample that is enriched for hits.
# GIRK2 act: Activates human GIRK2-containing potassium channels. P48051. 34,000 tested, under 10 active. activation (% efficacy), % for hits at 37.5 µM. HEK293 GIRK2/NPY4 cells, thallium flux fluorescence. AID 1259324;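 active = primary screen hit, no activity in plain HEK293 cells, and in GIRK2-only cells above 5% efficacy rising with concentration; inactive = the rest, including fluorescent compounds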;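 also: efficacy is normalized control-subtracted fluorescence 15 s after thallium addition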
# Target sequence (P48051 whole entry, looked up): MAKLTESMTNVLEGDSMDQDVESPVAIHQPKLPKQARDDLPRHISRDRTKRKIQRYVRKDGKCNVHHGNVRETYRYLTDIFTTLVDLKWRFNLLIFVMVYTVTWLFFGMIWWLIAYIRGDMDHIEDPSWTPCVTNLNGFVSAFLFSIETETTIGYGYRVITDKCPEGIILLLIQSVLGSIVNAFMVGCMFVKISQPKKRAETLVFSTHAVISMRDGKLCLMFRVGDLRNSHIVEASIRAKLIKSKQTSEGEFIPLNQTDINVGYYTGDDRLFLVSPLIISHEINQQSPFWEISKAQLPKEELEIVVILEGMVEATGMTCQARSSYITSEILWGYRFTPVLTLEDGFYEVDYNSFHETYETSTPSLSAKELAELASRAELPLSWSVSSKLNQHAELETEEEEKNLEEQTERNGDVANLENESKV
# GluA2 TARP mod: modulates AMPAR-stargazin complexes; actives 3.5% (n = 40,000); O88602+P19491; HEK293 GluA2+stargazin, membrane potential dye (FDSS), glutamate EC50; hits were called plate by plate, in both directions; AID 1259245; calls only at 30 µM;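 active = any of four per-well response measures lying three or more SD from its plate-wide compound average, in either direction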
# Calls only; . = inactive; / = no result given; + = active, no number.
SMILES,GIRK2 act,GluA2 TARP mod
CSCCC(C)(O)CNC(=O)c1cccc(N(C)C)c1 (centres undefined),.,.
O=C(NCC(c1ccc(F)cc1)N1CCOCC1)C1CCCCC1 (centres undefined),/,+
CC1CCN(C(=O)CSc2ccnc3c2c(=O)n(C)c(=O)n3C)CC1,/,.
COc1ccc(NC(=O)Cc2ccc(SC)cc2)cc1,/,.
C#CCn1c(SCCOc2cccc(OC)c2)nc2ccccc21,/,+
COC(=O)c1cc(-c2ccco2)nc2c1c(-c1ccccc1)nn2C1CCS(=O)(=O)C1 (centres undefined),.,/
Cc1ccc(NC(=O)CCSc2ccccc2)cc1N1CCCCC1=O,.,+
COc1ccc(NC(=O)N2CCC(c3ccsc3)CC2)cc1,/,.
CCOC(=O)c1ccc(S(=O)(=O)N2CCN(c3ccc4nnc(CC)n4n3)CC2)cc1,.,.
Cc1cccc(NC(=O)N2CCN(c3cc(-n4ccnc4)ncn3)CC2)c1C,.,.
O=S(=O)(c1ccc(F)cc1)N1CCN(c2ccc3nnc(-c4ccco4)n3n2)CC1,.,+
COc1ccc(CC(=O)Nc2c3c(nn2C)CCC3)cc1C,.,.
COc1ccc(N2CCN(c3nc4c(c(=O)[nH]c(=O)n4C)n3Cc3ccccc3)CC2)cc1,/,.
O=C(Nc1ccccc1)c1cc([N+](=O)[O-])ccc1N1CCOCC1,/,.
CS(=O)(=O)c1ccc2nc(NC(=O)c3ccc(=O)n(Cc4ccc(Cl)cc4)c3)sc2c1,.,+
CC(=O)Nc1ccc(NC(=O)c2ccc(-c3c(Cl)cccc3Cl)o2)cc1,/,.
COc1ccc(SCC2CCN(S(=O)(=O)c3c(F)cccc3F)CC2)cc1,.,/
CCn1c(=O)c2c(nc3n(CCCOC)c(C)c(C)n23)n(C)c1=O,.,.
CCOC(=O)c1ccc(Nc2cc(C)nc(-n3cc([N+](=O)[O-])cn3)n2)cc1,.,.
Cc1ccc(N2CC(c3nc4ccccc4n3Cc3ccccc3C)CC2=O)cc1 (centres undefined),/,.
CN1CCOc2ccc(NS(=O)(=O)c3ccc(-c4ccccc4)cc3)cc2C1=O,/,.
COc1ccc(F)cc1S(=O)(=O)NCCC(O)C(C)(C)C (centres undefined),.,+
O=S(=O)(NCC(O)c1ccsc1)c1ccc(F)c(Cl)c1 (centres undefined),.,.
COc1ccc(OCC(=O)Nc2cc(C3CC3)nn2-c2nc(C(C)C)cc(=O)[nH]2)cc1,.,.
CCOC(=O)c1ccc2nc(C)cc(Nc3cccc([N+](=O)[O-])c3)c2c1,/,+
SMILES,GIRK2 act,GluA2 TARP mod
COc1ccc(C)cc1S(=O)(=O)N1CCN(c2ccc(-c3ccccc3)nn2)CC1,.,.
CN1CCN(NC(=O)C(=O)Nc2ccc(F)c(Cl)c2)CC1,.,.
O=C(c1cccc(-n2cnnn2)c1)N1CCC(c2nnc(-c3ccco3)s2)CC1,.,.
O=C(c1ccc([N+](=O)[O-])o1)N(C(=O)N1CCCCC1)c1ccc(Cl)cc1,/,+
O=C(CCSc1ccc(Cl)cc1)Nc1nnc(-c2ccccn2)o1,.,.
CC1CN(CC(O)COc2cccc3ccccc23)CC(C)O1 (centres undefined),/,.
O=C(CCSc1nnnn1-c1ccc(Cl)cc1)Nc1nccs1,.,.
Cc1nnsc1C(=O)Nc1ccc2c(c1)CC(=O)N2C,.,+
COc1cc(C2C(C(N)=O)=C(C)Nc3ncnn32)ccc1OC(F)F (centres undefined),/,.
CSc1ncccc1C(=O)NCCC(O)c1cccs1 (centres undefined),.,.
COc1cccc(C(=O)Nc2nnc(-c3ccc(Br)s3)o2)c1,.,.
COc1ccc(CCNC(=O)CC2CCCCN2S(=O)(=O)c2ccc(OC)cc2)cc1 (centres undefined),/,.
COc1ccc(Cl)cc1S(=O)(=O)N1CCN(S(=O)(=O)c2cc(Cl)ccc2OC)CC1,/,.
CC(=O)NCCc1nc2ccccc2n1Cc1c(C)cc(C)cc1C,.,.
O=C(NCC1(O)CCc2ccccc21)Nc1ccccc1Cl (centres undefined),.,.
Cc1c(C)n2c3c(=O)n(C)c(=O)n(C)c3nc2n1CCCN1CCOCC1,.,+
O=S(=O)(Cc1cccc(F)c1)NCC(O)c1ccc(C(F)(F)F)cc1 (centres undefined),.,+
CCSc1nnc(NC(=O)CSc2nnnn2-c2cc(C)ccc2C)s1,.,.
CN1CCN(NC(=O)C(=O)Nc2ccc3c(c2)OCCO3)CC1,/,+
COc1ccc(-c2nnc3ccc(OCCNC(=O)C4CC4)nn23)cc1,.,+
COc1cccc(-c2cc(CC(=O)NCCCN3CCOCC3)no2)c1,.,+
COc1coc(C(=O)Nc2nc3ccc([N+](=O)[O-])cc3s2)cc1=O,.,+
COC(=O)c1ccccc1-n1c(=O)c2ccccc2c2ccccc2c1=O,/,.
COc1ccccc1OCC(O)CN1CC(C)CC(C)C1 (centres undefined),.,.
COc1ccc2oc(=O)c(S(=O)(=O)c3ccccc3F)cc2c1,/,.
SMILES,GIRK2 act,GluA2 TARP mod
O=S(=O)(/C=C/c1ccccc1)N1CCN(c2ccc3nnc(-c4ccco4)n3n2)CC1,.,+
COc1ccc(S(=O)(=O)N2CCOC23CCN(C(=O)c2cc(C)oc2C)CC3)cc1,.,.
COc1ccc(S(=O)(=O)N2CCN(c3ccc(-c4ccncc4)nn3)CC2)c(OC)c1,.,+
COc1ccc(NC(=O)Cn2cc(OC)c(=O)cc2CSc2nnnn2C)cc1OC,.,+
O=C(c1c(F)cccc1F)N(C(=O)N1CCCCC1)c1cccc(Cl)c1,.,.
CN(C)C(CNC(=O)C1CCN(S(C)(=O)=O)CC1)c1ccco1 (centres undefined),.,.
Cc1nc(C(=O)NCCn2ncc3c(N4CCCC4)ncnc32)cs1,/,.
NC(=O)c1ccccc1NC(=O)Cc1cc(-c2cccs2)on1,.,/
COc1cccc2cc(-c3nnc(NC(=O)c4ccccc4)o3)oc12,/,.
CCCCCn1c(C)c(C)n2c3c(=O)n(C)c(=O)n(C)c3nc12,.,.
Cc1cc(C(=O)N2CCN(C)CC2)nn1CC(=O)N(Cc1ccccc1)c1ccccc1,.,.
Cc1ccc(C(=O)NC2CNC(=O)C2)cc1C (centres undefined),.,/
CCCCN1CC(c2nc3ccccc3n2CCOc2cccc(OC)c2)CC1=O (centres undefined),/,.
O=C(Cn1nc2c(c1NC(=O)COc1ccccc1)CSC2)NCC1CCCO1 (centres undefined),.,.
O=C(Nc1c(Cl)cccc1Cl)C1CCCCC1,/,+
O=C(CC1SC(=O)N(Cc2ccccc2)C1=O)Nc1ccc([N+](=O)[O-])cc1 (centres undefined),.,+
COc1ccc(CNC(=O)Cn2cc(-c3nc(-c4cnccn4)no3)ccc2=O)cc1,.,.
COc1ccc(S(=O)(=O)N2CCN(Cc3nnnn3-c3ccc(C)cc3)CC2)cc1C,.,+
COc1cccc(CNC(=O)C2CN(C(C)=O)C2)c1,.,.
Cc1ccc(C2NC(=O)Nc3c2c(=O)n(C)c(=O)n3C)o1 (centres undefined),.,.
COc1ccc(OC)c(/C=C2\Oc3cc(OCC(=O)OC(C)(C)C)ccc3C2=O)c1,/,.
O=C(CSc1ccc([N+](=O)[O-])cc1[N+](=O)[O-])NC1CCS(=O)(=O)C1 (centres undefined),/,.
CCC(C)NC(=O)c1cc2cc(Br)cc(OC)c2oc1=O (centres undefined),.,.
CCOc1ccc(NC(=O)Cn2cc(OC)c(=O)cc2CSc2nc(C)cs2)cc1,.,.

# From PubChem BioAssay
